The structures appear in SMILES notation. Results filed as inconclusive are left out. A call without a number means that no potency is given here. Unmarked numbers belong to inactive results. The source made the active and inactive calls. Calls follow the shape of the dose curve; as a rule, active = well fitted cell-killing curve with a large enough effect; inconclusive = small, poorly fitted or top-dose-only effect, or effect the other way; inactive = flat fitted curve, though single readings scatter.

The test system of this assay is SKOV3. The assay can be described thus: Primary qHTS to identify gynecologic anti-cancer compounds using libraries of approved drugs and bioactive compounds (AID 1345084). Also: nearly all actives have a fitted effect of over 55% in size. Particulars: Gynecologic cancer cell panel viability, ATPlite luminescence, 48 h; series mostly up to 57.5 µM. The gist of the method:
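Luminescence from the ATPlite ATP-monitoring reagent indicates viable cell number; lower signal means cytotoxicity. Cells received compound 16 h after seeding and were exposed for 48 h across five concentrations.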
For orientation: In qHTS, concentration-response curves come from the screen itself.
Regarding `CCCC1=CC2=C(CO1)C(=O)C(C)(O)C(OC(=O)c1c(C)cc(OC)cc1O)C2` (centres undefined), the Potency entry was “inactive”.

`CCOc1ccc(-c2nn3ncccc3c2-c2ccc(S(C)(=O)=O)cc2)cc1`: the Potency result is “inactive”.

Take `CC1(C)[C@H]2C[C@H](C/C=C\CCCC(=O)O)[C@@H](NC(=O)c3csc4ccc(O)cc34)[C@@H]1C2`: the Potency entry is “inactive”.

As for `O=C(Cc1ccc(Cl)cc1)Nc1cnccc1C(=O)O`, the Potency entry was “inactive”.

For `C[C@@H]1O[C@@H](O[C@H]2[C@H](Oc3cc(O)c(C(=O)CCc4ccc(O)cc4)c(O)c3)O[C@H](CO)[C@@H](O)[C@@H]2O)[C@H](O)[C@H](O)[C@H]1O`, the Potency result was “inactive”.

With `O=C1C(Cl)=C(N2CCOCC2)C(=O)N1c1ccc(Cl)c(Cl)c1`, the Potency entry was “inactive”.

Turning to `C[C@@H]1O[C@@H](OC2C(O[C@H]3[C@H](O[C@H]4CC[C@@]5(C)C(CC[C@]6(C)C5CC=C5C7CC(C)(C)CC(O)[C@]7(C)CC[C@]56C)C4(C)C)O[C@H](C(=O)O)[C@@H](O)[C@@H]3O)OC(CO)C(O)C2O)[C@H](O)[C@H](O)[C@H]1O` (some centres undefined), the activity change, negative = cytotoxicity was 6.34% [at 11.6 µM].

On to `CCC(C)/C=C(C)/C=C/C1=CC2=C(Cl)C(=O)C(C)(OC(C)=O)C(=O)C2=CN1C(CC(=O)O)C(=O)O` (centres undefined), for which the Potency entry was “inactive”.

Turning to `C/C=C(\C)C(=O)OC[C@H]1O[C@@H](O[C@H]2[C@@H](O[C@H]3O[C@H](COC(=O)/C(C)=C/C)[C@@H](O)[C@H](O)[C@H]3O[C@@H]3O[C@H](CO)[C@@H](O)[C@H](OC(=O)/C(C)=C/C)[C@H]3O)O[C@H](COC(=O)/C(C)=C/C)[C@@H](O)[C@@H]2O)[C@H](O)[C@@H](O)[C@@H]1O`, the activity change, negative = cytotoxicity is 3.76% [at 11.6 µM].

For the compound `COc1cc(C)c(C(=O)O[C@@H]2[C@H](O)[C@@H](CO)O[C@H]2n2ccc(=O)[nH]c2=O)c(OC)c1`, the Potency entry was “inactive”.

Turning to `C=C[C@H]1[C@H](O[C@@H]2O[C@H](CO)[C@@H](O)[C@H](O)[C@H]2O)OC=C(C(=O)OC)[C@H]1CCO`, the Potency result is “inactive”.

Turning to `COc1cc(CCCO)ccc1O[C@@H]1O[C@H](CO)[C@@H](O)[C@H](O)[C@H]1O`, the Potency result was “inactive”.

For `CC[C@H](C)[C@H](NC(=O)[C@H](Cc1ccc(O)cc1)NC(=O)[C@@H](N)C(C)C)C(=O)N[C@@H](Cc1cnc[nH]1)C(=O)N1CCC[C@H]1C(=O)N[C@@H](Cc1ccccc1)C(=O)O`, the activity change, negative = cytotoxicity is 16.8% [at 6.55 µM].

`CC(C)(O)C(O)C(=O)OCc1ccc(O[C@@H]2O[C@H](CO)[C@@H](O)[C@H](O)[C@H]2O)cc1` (some centres undefined): the Potency entry was “inactive”.

In the case of `C=Cc1ccc(O[C@@H]2O[C@H](CO[C@@H]3O[C@@H](C)[C@H](O)[C@@H](O)[C@H]3O)[C@@H](O)[C@H](O)[C@H]2O)cc1`, the Potency result was “inactive”.

On to `COc1ccc(-n2c(SCC#N)nc3sc4c(c3c2=O)CCCC4)cc1`, for which the Potency entry is “inactive”.

Take `O=C(CC1CC(c2ccc(F)cc2F)=NO1)N1CCOCC1` (centres undefined): the Potency entry was “inactive”.

In the case of `CC(C)=C1CC2[C@](C)(CC[C@@H](OC(=O)C3(C)OC3C)[C@@]2(C)O)CC1=O` (some centres undefined), the Potency result was “inactive”.

As to `COc1cc(/C=C/C(=O)O[C@H]2[C@H](O)[C@@H](CO)O[C@@]2(CO)O[C@H]2O[C@H](CO)[C@@H](O)[C@H](O)[C@H]2O)cc(OC)c1O`, the Potency result is “inactive”.

As to `CC(=O)OC(C)(C)/C=C/C(=O)[C@](C)(O)C1[C@H](O)C[C@@]2(C)[C@@H]3CC=C4[C@@H](C[C@H](O[C@@H]5O[C@H](CO)[C@@H](O)[C@H](O)[C@H]5O)C(=O)C4(C)C)[C@]3(C)C(=O)C[C@]12C` (some centres undefined), the Potency result was “inactive”.

Take `CC(C)C(NC(=O)c1ccc(O)cc1)C(=O)N1CCCC1C(=O)Nc1c(O)cccc1C(=O)O` (centres undefined): the Potency result was “inactive”.

Take `O=C(OC[C@H]1O[C@@H](Oc2ccccc2COC(=O)C2(O)C=CCCC2O)[C@H](O)[C@@H](O)[C@@H]1O)c1ccccc1` (some centres undefined): the Potency result is “inactive”.

For `COc1cc(/C=C/C(=O)O)ccc1O[C@@H]1O[C@H](CO)[C@@H](O)[C@H](O)[C@H]1O[C@@H]1OC[C@](O)(CO)[C@H]1O`, the Potency result is “inactive”.

For the compound `CC1C(O)C(O)C2C(C(=O)OCCc3ccc(O)cc3)=COC(O[C@@H]3O[C@H](CO)[C@@H](O)[C@H](O)[C@H]3O)C12` (some centres undefined), the Potency result is “inactive”.

For the compound `CC1OC(OC2C(OC(=O)[C@]34CCC(C)(C)C[C@H]3C3=CCC5[C@@]6(C)CC[C@H](OC7OC(C(=O)O)C(O)C(O)C7O)C(C)(C)C6CC[C@@]5(C)[C@]3(C)CC4O)OC(CO)C2O)C(O)C(O)C1OC1OCC(O)C(O)C1O` (some centres undefined), the activity change, negative = cytotoxicity is -0.208% [at 11.6 µM].

As to `O=C(/C=C/c1ccccc1)O[C@@H]1[C@@H](CO)O[C@@](CO)(O[C@H]2O[C@H](CO)[C@@H](O)[C@H](O)[C@H]2O)[C@H]1O`, the Potency result was “inactive”.

As to `COc1cc(C(=O)OCC2=CCC3C(C(=O)O)=COC(O[C@@H]4O[C@H](CO)[C@@H](O)[C@H](O)[C@H]4O)C23)ccc1O` (some centres undefined), the Potency result is “inactive”.

As to `COc1cc2c(cc1OC)N1C(=O)C[C@@]34C=CC[N@+]5([O-])CC[C@H]2[C@H](CC3)[C@@]145`, the Potency entry is “inactive”.

On to `COc1cc(C(CO)CO[C@@H]2O[C@H](CO)[C@@H](O)[C@H](O)[C@H]2O)ccc1O` (some centres undefined), for which the Potency entry is “inactive”.

As for `CC(=O)NC(C(=O)OC1CCC(C)(C)C2CC=C3C(=O)OCC3C12C)C(C)C` (centres undefined), the Potency entry was “inactive”.

With `COc1ccc(/C=C/C(N)=O)cc1OC`, the Potency result is “inactive”.

Take `Cc1oc(S(=O)(=O)N2CCCCC2)cc1NC(=O)Nc1ccccc1`: the Potency entry was “inactive”.

For the compound `CC(=O)[C@@H]1C[C@H](C(C)(C)O[C@@H]2O[C@H](CO)[C@@H](O)[C@H](O)[C@H]2O)CC[C@@]2(CO)OC(=O)C[C@@H]12`, the Potency result is “inactive”.

`O=C(O)c1cc(C(F)(F)F)ccc1N1CC[C@H](OCc2ccccn2)C1`: the Potency result is “inactive”.

As to `C=C1CCC2C(C)(C(=O)O)CCCC2(C)C1CC/C(C)=C\CO` (centres undefined), the Potency result was “inactive”.

For `CC(C)c1ccc2c(c1)C(O)CC1C(C)(C(=O)O)CCCC21C` (centres undefined), the Potency result was “inactive”.

In the case of `O=C(O)CC1CCC(c2ccc(-c3ccc(Nc4ccc(C(F)(F)F)nc4)cn3)cc2)CC1` (centres undefined), the Potency result was “inactive”.

As to `COCC1OC(OC(C)(C)C2CCC3(C)C=C(C4CCC5C4(C)CC(O)C4OC(C(C)(C)O)CCC45C)CCC3O2)C(NC(C)=O)C(O)C1O` (centres undefined), the Potency entry is “inactive”.

Consider `CC(C)CC(=O)OC[C@@]1(O)C[C@@]23CC[C@H]4[C@@](C)(CCC[C@@]4(C)C(=O)O)[C@@H]2CC[C@@H]1C3`, for which the Potency entry was “inactive”.

The values are drawn from PubChem BioAssay (NCATS).
